Drawing on PubChem BioAssay, this text covers composite z-score and z-score for 16 compounds.

Active and inactive are the calls of the source.

The nature of assay [1]: compounds binding Alexa647 anti-His antibody – biochemical, small-molecule microarray, 635 nm fluorescence, artefact control for SMM control protein annotation, primary screen (AID 1128).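 Further: score merges feature fluorescence with signal-to-noise for each printed compound spot.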 Conditions: higher = more signal.
Assay [2] relates to Human papillomavirus type 1a E7 protein (residues 1-88). The assay is described as follows: HPV1a E7 small-molecule binders, primary screen, biochemical, small-molecule microarray, residues 1-88, 635 nm (AID 1129). Conditions: small-molecule microarray binding, fluorescence 635 nm; higher = more signal.
Assay [3] deals with Focal adhesion kinase 1 (Homo sapiens) (UniProt Q05397). The assay is described as follows: PTK2 protein binding on printed compound slides – biochemical, small-molecule microarray, 635/667 nm fluorescence, BSA, DTT, primary screen (AID 1130).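 Further: composite of spot emission at 667 nm and signal to noise over triplicate slides.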 The following applies: 635 nm fluorescence, higher = more signal.
Focal adhesion kinase 1 (Homo sapiens), sequence (Q05397 whole entry, looked up): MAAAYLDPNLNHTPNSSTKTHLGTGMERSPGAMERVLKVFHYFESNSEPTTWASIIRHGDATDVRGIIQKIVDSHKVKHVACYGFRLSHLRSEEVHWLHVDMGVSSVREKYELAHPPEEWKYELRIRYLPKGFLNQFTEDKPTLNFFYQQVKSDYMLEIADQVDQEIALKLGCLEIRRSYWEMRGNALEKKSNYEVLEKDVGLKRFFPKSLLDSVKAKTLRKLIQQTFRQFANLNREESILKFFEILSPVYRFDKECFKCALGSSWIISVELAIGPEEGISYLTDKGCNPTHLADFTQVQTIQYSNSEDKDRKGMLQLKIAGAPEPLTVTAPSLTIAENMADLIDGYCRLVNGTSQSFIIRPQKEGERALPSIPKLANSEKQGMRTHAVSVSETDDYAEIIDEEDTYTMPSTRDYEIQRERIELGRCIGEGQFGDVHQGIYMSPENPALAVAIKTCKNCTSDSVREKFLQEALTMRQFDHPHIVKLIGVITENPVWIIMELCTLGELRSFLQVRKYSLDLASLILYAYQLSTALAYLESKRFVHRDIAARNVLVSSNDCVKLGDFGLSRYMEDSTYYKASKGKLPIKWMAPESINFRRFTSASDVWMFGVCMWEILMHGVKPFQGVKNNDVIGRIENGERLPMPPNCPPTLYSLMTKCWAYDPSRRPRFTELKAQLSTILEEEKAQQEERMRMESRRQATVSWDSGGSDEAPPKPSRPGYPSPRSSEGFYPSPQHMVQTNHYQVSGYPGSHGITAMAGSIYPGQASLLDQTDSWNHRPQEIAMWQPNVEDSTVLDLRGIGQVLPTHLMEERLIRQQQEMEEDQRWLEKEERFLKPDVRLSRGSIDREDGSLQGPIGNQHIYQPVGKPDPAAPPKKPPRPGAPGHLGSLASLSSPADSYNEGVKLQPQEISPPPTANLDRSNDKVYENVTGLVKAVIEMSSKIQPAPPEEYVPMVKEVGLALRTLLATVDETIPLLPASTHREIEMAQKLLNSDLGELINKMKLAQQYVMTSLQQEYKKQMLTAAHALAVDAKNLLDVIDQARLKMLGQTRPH
Assay [4] has as its system Fibrinogen (Alexa647-labelled). The assay is described as follows: Alexa647-fibrinogen binding to printed small molecules – biochemical, small-molecule microarray, 635/667 nm fluorescence, artefact control for SMM control-protein annotation, profiling panel (AID 1131).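 Further: z-score merges 667 nm fluorescence with per-spot signal-to-noise over triplicate slides.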 The following applies: fibrinogen-A647 binding fluorescence, higher = more signal.
Assay [5] concerns the target Follistatin (Homo sapiens) (UniProt P19883). Nature of the assay: FST protein binding to printed compounds – biochemical, small-molecule microarray, 635/667 nm fluorescence, primary screen (AID 1132). Conditions: 635 nm fluorescence, higher = more signal.
Assay [6] addresses Fibroblast growth factor 2 (Homo sapiens) (UniProt P09038). Nature of the assay: basic fibroblast growth factor binding to printed compounds – biochemical, small-molecule microarray, 635/667 nm fluorescence, primary screen (AID 1133). The following applies: FGF2, fluorescence 635/667, higher = more signal.
The nature of assay [7]: JC-1 mitochondrial potential readout, lung cancer cells – cell-based, A549, JC-1 fluorescence, basal, 24 h, 100 nL, profiling panel (AID 1138).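 Further: A549 lung adenocarcinoma cells under basal conditions with no added stimulus; test concentration not given here.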 Conditions: higher = more signal.
Assay [8] has as its system Lefty1. The assay is described as follows: Lefty1 protein binding to printed compounds – biochemical, small-molecule microarray, 635/667 nm fluorescence, primary screen (AID 1139). The following applies: fluorescence 635/667, higher = more signal.
Assay [9] relates to wheat germ agglutinin (Triticum aestivum), Alexa647-labelled. Nature of the assay: Alexa647-WGA lectin binding to printed small molecules – biochemical, small-molecule microarray, 635/667 nm fluorescence, artefact control for SMM control-protein annotation, profiling panel (AID 1140).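 Further: score merges 667 nm feature emission with signal to noise over triplicate slides.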 Conditions: WGA-A647 binding, 635 nm fluorescence, higher = more signal.
Assay [10] has as its target Luciferin 4-monooxygenase (Photinus pyralis) (UniProt P08659). Nature of the assay: inhibition of purified Photinus pyralis luciferase – biochemical, luminescence, purified enzyme, 2006 set, primary screen (AID 1141).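 Further: cell-free assay with purified firefly luciferase at 100 ng per well in PBS; test concentration not given here.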 Conditions: purified firefly luciferase, SteadyGlo luminescence, 30 min; higher = more signal, called active from +8 up or from −8 down.

Follistatin (Homo sapiens), sequence (P19883 whole entry, looked up): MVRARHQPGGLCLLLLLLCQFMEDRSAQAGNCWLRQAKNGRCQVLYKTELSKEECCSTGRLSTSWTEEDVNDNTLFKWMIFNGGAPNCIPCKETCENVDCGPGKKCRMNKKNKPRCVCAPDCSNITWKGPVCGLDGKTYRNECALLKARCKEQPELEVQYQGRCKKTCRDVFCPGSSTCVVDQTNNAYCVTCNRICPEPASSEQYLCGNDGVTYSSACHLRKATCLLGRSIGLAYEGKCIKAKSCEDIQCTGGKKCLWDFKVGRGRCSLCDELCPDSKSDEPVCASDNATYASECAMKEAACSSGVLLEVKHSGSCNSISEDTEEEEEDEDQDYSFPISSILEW
Fibroblast growth factor 2 (Homo sapiens), sequence (P09038 whole entry, looked up): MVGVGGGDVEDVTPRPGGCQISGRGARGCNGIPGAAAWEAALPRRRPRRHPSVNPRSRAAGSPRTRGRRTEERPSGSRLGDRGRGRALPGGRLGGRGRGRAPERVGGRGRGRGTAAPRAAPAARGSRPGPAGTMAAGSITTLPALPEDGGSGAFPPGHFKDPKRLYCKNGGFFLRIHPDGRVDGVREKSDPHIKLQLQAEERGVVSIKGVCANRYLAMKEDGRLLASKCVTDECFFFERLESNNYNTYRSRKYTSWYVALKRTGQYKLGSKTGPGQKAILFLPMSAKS
Luciferin 4-monooxygenase (Photinus pyralis), sequence (P08659 whole entry, looked up): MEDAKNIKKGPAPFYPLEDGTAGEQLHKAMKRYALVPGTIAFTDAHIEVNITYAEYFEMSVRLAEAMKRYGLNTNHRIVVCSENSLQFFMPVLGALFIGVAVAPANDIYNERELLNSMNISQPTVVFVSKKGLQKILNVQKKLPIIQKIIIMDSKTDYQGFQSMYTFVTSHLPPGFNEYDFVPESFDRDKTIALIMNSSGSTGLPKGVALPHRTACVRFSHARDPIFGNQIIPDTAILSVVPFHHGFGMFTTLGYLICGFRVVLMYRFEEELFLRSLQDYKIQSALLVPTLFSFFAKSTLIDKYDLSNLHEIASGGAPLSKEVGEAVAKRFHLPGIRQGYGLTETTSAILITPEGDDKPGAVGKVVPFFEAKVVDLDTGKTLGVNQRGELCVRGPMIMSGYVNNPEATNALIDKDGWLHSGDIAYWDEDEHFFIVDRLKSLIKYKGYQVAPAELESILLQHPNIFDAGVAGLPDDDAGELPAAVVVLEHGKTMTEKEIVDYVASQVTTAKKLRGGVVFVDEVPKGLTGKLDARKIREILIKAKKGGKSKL

In the case of `CC(C)CCC[C@@H](C)[C@H]1CC[C@@]2(C)C3=C(CC[C@]12C)[C@@]1(C)CC[C@H](OC(=O)C(C)(C)C)C(C)(C)C1CC3` (stereo not given in full), the composite z-score was 0.43 in [1]; 0.586 in assay [2]; 0.0226 in [3]; 0.551 in [4]; 0.828 in assay [5]; 0.232 in [6]. In addition, the composite z-score in assay [8] worked out at 0.543; in assay [9] it was 0.0969. For the same compound, the z-score was 0.4 in assay [7] and 0.159 (inactive) in assay [10].
Regarding `COC(=O)c1c(CC[C@@H](CO)NC(=O)N[C@@H](C)Cn2cc(C3(O)CCCC3)nn2)oc(C(C)=O)c1C(=O)OC`, the composite z-score in assay [1] is 0.863; in [2], -0.0221; in assay [3] it was -0.118; in [4], 0.188; in assay [5], 0.511; in [6], 0.0707. Further, the composite z-score stood at 1.54 in assay [8] and 1.3 in [9]. The figures for the z-score in assay [7] and in assay [10] were -0.638 and 0.315 (inactive), respectively.
As to `COc1cc(C(O)C2C=CC3C(=O)N(C)C(=O)C3N2NC(=O)OC(C)(C)C)cc(OC)c1OC` (stereo not given), the composite z-score is 1.28 in assay [1]; 1.21 in assay [2]; 0.474 in [3]; 1.03 in assay [4]; 0.0314 in assay [5]; -0.0371 in assay [6]. Moreover, the results for the composite z-score in assay [8] and in assay [9] were -0.338 and 0.807, respectively. Moreover, the z-score in assay [7] is -0.54; in [10], 0.225 (inactive).
Regarding `CN(C)C(=O)[C@@]1(CCC(=O)OC(C)(C)C)N=C(c2ccc(OCCCO)cc2)O[C@H]1c1ccccc1N=[N+]=[N-]`, the composite z-score in [1] was 0.546; in assay [2] it was 1.32; in assay [3], 0.162; in assay [4], 1.04; in assay [5], 1.45; in [6] it was 1.58. The figures for the composite z-score in [8] and in assay [9] were 0.722 and 1.01, respectively. Besides, the z-score in assay [7] was 1.15; in assay [10] it was -7.12 (inactive).
`COC(=O)C(CC#Cc1ccc2c(c1)[C@]1(C(=O)N2)[C@H](C(=O)N2CCc3cc(OC)c(OC)cc3C2)[C@H]2C(=O)O[C@H](c3ccccc3)[C@H](c3ccccc3)N2[C@@H]1c1ccc(OCCO)cc1)C(=O)OC`: the composite z-score in assay [1] was 1.47; in assay [2] it was 1.19; in assay [3], 0.344; in assay [4], 0.99; in [5], 1.01; in assay [6], 1.71. Moreover, the figures for the composite z-score in assay [8] and in assay [9] were 0.928 and 1.23, respectively. Also, the z-score in [7] is -1.29; in assay [10], -1.9 (inactive).
`CCCCC(O)C1C=CC2C(=O)N(Cc3ccccc3)C(=O)C2N1n1cnnc1` (stereo not given): the composite z-score was 2.39 in assay [1]; 0.433 in assay [2]; 0.242 in assay [3]; 0.892 in assay [4]; 0.457 in assay [5]; -0.0025 in assay [6]. The values for the composite z-score in [8] and in assay [9] were 0.289 and 0.652, respectively. The z-score in [7] was -0.721; in assay [10], 1.48 (inactive).
As to `O=c1c2ccc(Br)cc2nc(-c2ccccc2)n1Cc1cccc(O)c1`, the composite z-score in assay [1] was determined as 0.741; in assay [2] it was 0.988; in [3], 0.551; in assay [4], 0.671; in [5] it was 0.346; in [6] it was 0.283. For the same compound, the results for the composite z-score in [8] and in assay [9] were -0.0693 and 1.05, respectively. For the same compound, the z-score is 0.836 in assay [7] and -0.273 (inactive) in assay [10].
Regarding `O=C1c2ccccc2C(=O)C2CC([C@H]3Oc4ccccc4S(=O)(=O)N4CCC[C@@H]34)=CCC12` (stereo not given in full), the composite z-score in [1] was -0.0332; in assay [2] it was 0.101; in [3] it was 0.867; in assay [4], 0.788; in assay [5], -0.0849; in assay [6], 0.189. Also, the composite z-score is -0.02 in assay [8] and 0.47 in assay [9]. Further, the z-score in [7] was -0.309; in assay [10], -0.759 (inactive).
On to `COCCCNC(=O)[C@@]1(C)c2ccccc2C(=O)N(c2ccc(C)cn2)[C@H]1c1ccc(CO)cc1`, for which the composite z-score in assay [1] is -0.545; in [2], -0.454; in assay [3], -0.193; in [4], -1.03; in [5], -0.0423; in assay [6] it was 0.204. The composite z-score in assay [8] was -0.939; in [9] it was 0.421. The z-score in [7] was -0.9; in assay [10] it was 0.522 (inactive).
Consider `COCCCNC(=O)[C@@H]1c2ccccc2C(=O)N(c2ccc(C)cn2)[C@H]1c1ccc(CO)cc1`, for which the composite z-score in [1] was -0.346; in assay [2], -1.11; in assay [3], -1.24; in [4] it was -1.04; in [5], -1.25; in assay [6], -2.41. The composite z-score in [8] was -1.03; in assay [9], 0.0195. Besides, the z-score in assay [7] is -0.758; in [10], 0.195 (inactive).
In the case of `Cc1ccccc1C(O)C1C=CC2C(=O)N(C)C(=O)C2N1Nc1ccc([N+](=O)[O-])cc1[N+](=O)[O-]` (stereo not given), the composite z-score in assay [1] was 0.509; in assay [2] it was 1.27; in assay [3] it was 0.646; in assay [4], 1.02; in assay [5] it was 0.674; in assay [6], -0.38. In addition, the results for the composite z-score in [8] and in [9] were -0.167 and 0.913, respectively. For the same compound, the z-score was 0.668 in assay [7] and 0.147 (inactive) in assay [10].
Consider `C[N+](C)(C)CCCCCCNC(=O)[C@@H]1C[C@@H]2C(=O)NCC(=O)N2[C@@H]1c1cccc(OCCO)c1`, for which the composite z-score in assay [1] was 1.4; in assay [2], 0.044; in [3], 1.18; in [4] it was 0.615; in [5] it was 1.38; in assay [6], 1.33. Also, the figures for the composite z-score in assay [8] and in assay [9] were 1.28 and 0.571, respectively. The z-score in assay [7] is -0.842; in assay [10], 0.801 (inactive).
Turning to `N#Cc1ccc(NN2C(C(O)c3ccco3)C=CC3C(=O)N(c4ccccc4)C(=O)C32)cc1` (stereo not given), the composite z-score in assay [1] is 0.716; in assay [2], -0.0085; in [3] it was 0.788; in assay [4], 0.251; in assay [5] it was 0.552; in [6], -0.302. For the same compound, the composite z-score in assay [8] was -0.231; in assay [9], 0.754. Besides, the z-score in assay [7] is -0.244; in assay [10] it was -0.72 (inactive).
Take `COc1ccc([Si](C)(C)[C@@H]2[C@@H](CC(=O)N3Cc4ccccc4C[C@H]3CO)O[C@]3(C(=O)N(Cc4cccc(N5CCCCC5=O)c4)c4ccccc43)[C@H]2C)cc1`: the composite z-score in assay [1] came to 1.02; in assay [2] it was 1.13; in assay [3] it was 0.739; in assay [4] it was 0.641; in assay [5], 1.36; in [6], 1.57. The composite z-score in assay [8] was 1.5; in [9], 0.676. For the same compound, the results for the z-score in [7] and in [10] were -0.96 and 0.227 (inactive), respectively.
Turning to `NC(=O)[C@H]1[C@@H]2C(=O)O[C@@H](c3ccccc3)[C@@H](c3ccccc3)N2[C@@H](c2ccc(O)cc2)[C@]12C(=O)Nc1ccc(C#CC3(O)CCCCCC3)cc12`, the composite z-score was determined as 1.55 in [1]; 1.23 in assay [2]; 0.505 in assay [3]; 0.946 in assay [4]; 1.24 in assay [5]; 1.58 in assay [6]. The values for the composite z-score in assay [8] and in assay [9] were 0.889 and 0.949, respectively. For the same compound, the z-score was -1.43 in [7] and 0.268 (inactive) in [10].
`CCOC(=O)C1=CC[C@@H](c2ccc(N(CC)CC)cc2)N(S(=O)(=O)c2ccc(C)cc2)[C@H]1c1ccc([N+](=O)[O-])cc1`: the composite z-score in [1] is 0.479; in assay [2], 0.836; in assay [3], 0.718; in assay [4], 0.403; in [5] it was -0.35; in assay [6], -1.18. In addition, the values for the composite z-score in assay [8] and in [9] were -0.863 and 0.516, respectively. Moreover, the values for the z-score in assay [7] and in [10] were 1.53 and 0.719 (inactive), respectively.
